Experimental data from PubChem BioAssay (NCI).
The panel holds about 79,000 compounds, 15% with a hit somewhere; the sample as a whole holds those more often. Activity calls are given as the source filed them. Rule as the data show it: active = growth inhibition above about 70%; inactive = the rest.

Tests used:
[1] = NCI Yeast Anticancer Drug Screen. Data for the rad52 strain (AID 147);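 also: 0% = growth of vehicle-treated control cultures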; conditions: S. cerevisiae rad52 mutant growth inhibition, active compounds read high
Method in brief: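 Yeast strain carrying a DNA damage repair alteration was exposed to test compounds. Growth inhibition was measured relative to vehicle-treated controls.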

[2] = NCI Yeast Anticancer Drug Screen. Data for the rad50EPP+ strain (AID 151);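 also: 0% = growth of vehicle-treated control cultures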; conditions: S. cerevisiae rad50 mutant strain, active compounds read high
Method in brief: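 Yeast strain carrying rad50 alteration (rad50EPP+) exposed to compounds; growth inhibition measured relative to vehicle-treated controls.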

[3] = NCI Yeast Anticancer Drug Screen. Data for the mgt1 strain (AID 153); conditions: S. cerevisiae mgt1 mutant growth inhibition, active compounds read high
Method in brief: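 Yeast mgt1 strain (DNA repair/cell-cycle alteration panel) exposed to compounds; growth inhibition measured relative to vehicle-treated controls.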

[4] = NCI Yeast Anticancer Drug Screen. Data for the rad50 strain (AID 155);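 also: 0% = growth of vehicle-only cultures of the same strain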; conditions: S. cerevisiae rad50 strain growth inhibition, active compounds read high
Method in brief: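 Relative growth inhibition (compound vs vehicle) was measured in yeast with a defined repair-gene alteration.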

[5] = NCI Yeast Anticancer Drug Screen. Data for the mec2-1 strain (AID 157); conditions: S. cerevisiae mec2-1 strain, active compounds read high
Method in brief: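 mec2-1 yeast strain, carrying an alteration in DNA damage repair or cell cycle control, was exposed to compounds; growth inhibition was measured relative to vehicle-treated controls.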

[6] = NCI Yeast Anticancer Drug Screen. Data for the rad14 strain (AID 159);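 also: 0% = growth of vehicle-treated control cultures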; conditions: S. cerevisiae rad14 strain growth inhibition, active compounds read high
Method in brief: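 Screen for anticancer potential: a yeast strain altered in DNA damage repair is grown with compound, and reduced growth is quantified against vehicle controls.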

[7] = NCI Yeast Anticancer Drug Screen. Data for the sgs1 mgt1 strain (AID 161);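 also: 0% = growth of cultures given vehicle only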; conditions: S. cerevisiae sgs1 mgt1 strain, active compounds read high
Method in brief: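 Percent growth inhibition was derived by comparing compound-exposed mutant yeast with vehicle-exposed cultures. The strain carries alterations in DNA damage repair.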

[8] = NCI Yeast Anticancer Drug Screen. Data for the CLN2oe strain (AID 163);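 also: 0% = growth of vehicle-only control cultures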; conditions: S. cerevisiae CLN2oe strain, active compounds read high
Method in brief: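 Yeast cells carrying a defined cell-cycle control alteration were exposed to test compounds. Growth inhibition was scored against vehicle-treated control cultures.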

[9] = NCI Yeast Anticancer Drug Screen. Data for the cln2 rad14 strain (AID 165);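 also: 0% = growth equal to vehicle treated cultures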; conditions: S. cerevisiae cln2 rad14 strain, active compounds read high
Method in brief: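 Yeast carrying cln2 and rad14 alterations (cell cycle control and DNA damage repair) were exposed to compounds. Growth inhibition was measured against vehicle-treated controls.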

[10] = NCI Yeast Anticancer Drug Screen. Data for the bub3 strain (AID 167); conditions: S. cerevisiae bub3 mutant strain, active compounds read high
Method in brief: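 Screening used yeast with an engineered genetic alteration affecting cell cycle control. Compound-exposed cultures were compared with vehicle cultures, and reduced growth was taken as inhibition.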

[11] = NCI Yeast Anticancer Drug Screen. Data for the wt2 strain (AID 169);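 also: 0% = growth of vehicle-treated yeast cultures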; conditions: S. cerevisiae wt2 strain growth inhibition, active compounds read high
Method in brief: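 Yeast cells were exposed to test compounds, and growth inhibition was measured relative to vehicle-treated controls.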

[12] = NCI Yeast Anticancer Drug Screen. Data for the mlh1 strain (AID 171);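 also: 0% = growth of vehicle-treated control cultures of the same strain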; conditions: S. cerevisiae mlh1 strain growth inhibition, active compounds read high
Method in brief: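 Yeast carrying a defined genetic alteration in DNA damage repair or cell cycle control were exposed to test compounds. Growth inhibition was measured relative to vehicle-treated controls.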

[13] = NCI Yeast Anticancer Drug Screen. Data for the sgs1 strain (AID 173);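 also: 0% = growth of vehicle-only control cultures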; conditions: S. cerevisiae sgs1 mutant, active compounds read high
Method in brief: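 Yeast mutant strains carrying defined defects in DNA damage repair or cell cycle control were exposed to test compounds. Growth inhibition was scored against vehicle-treated controls.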

[14] = NCI Yeast Anticancer Drug Screen. Data for the rad18 strain (AID 177); conditions: S. cerevisiae rad18 mutant growth inhibition, active compounds read high
Method in brief: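 Yeast carrying a defined DNA damage repair alteration were exposed to compounds. Growth inhibition was expressed relative to vehicle-treated controls.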

[15] = NCI Yeast Anticancer Drug Screen. Data for the wt1 strain (AID 149);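 also: 0% = growth of vehicle-treated wt1 cultures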; conditions: S. cerevisiae wt1 strain (SPY 50644) growth inhibition, active compounds read high
Method in brief: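 Using yeast strain wt1, compound-induced growth inhibition was determined against vehicle-treated cultures.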

[16] = at 5.0 µM (retest, dose inferred, filed as 0.5)
[17] = at 50.0 µM (retest, dose inferred, filed as 5.0)

Measured: growth inhibition

O=CC=C(c1ccccc1)c1ccccc1
inactive: [1]; at 1.2 µM -2% | [1]; at 3.7 µM 0% | [1]; at 11.0 µM -9% | [1]; at 33.0 µM 8% | [2]; at 1.2 µM 20% | [2]; at 3.7 µM 18% | [2]; at 11.0 µM 26% | [2]; at 33.0 µM 43% | [3]; at 1.2 µM -10% | [3]; at 3.7 µM -6% | [3]; at 11.0 µM 2% | [3]; at 33.0 µM 10% | [4]; at 1.2 µM 8% | [4]; at 3.7 µM 5% | [4]; [16] 41% | [4]; at 11.0 µM 4% | [4]; at 33.0 µM 11% | [4]; at 50.0 µM 39.6% | [5]; at 1.2 µM 4% | [5]; at 3.7 µM 0% | [5]; [16] 51% | [5]; at 11.0 µM 0% | [5]; at 33.0 µM 20% | [5]; at 50.0 µM -13.3% | [6]; at 1.2 µM 7% | [6]; at 3.7 µM -2% | [6]; at 11.0 µM 3% | [6]; at 33.0 µM 10% | [7]; [16] -9% | [8]; at 1.2 µM 16% | [8]; at 3.7 µM 5% | [8]; at 11.0 µM 13% | [8]; at 33.0 µM 20% | [9]; [16] 36% | [9]; at 50.0 µM 39.1% | [10]; at 1.2 µM -11% | [10]; at 3.7 µM -13% | [10]; [16] 30% | [10]; at 11.0 µM -32% | [10]; at 33.0 µM -10% | [10]; at 50.0 µM 40.6% | [11]; at 1.2 µM 4% | [11]; at 3.7 µM 9% | [11]; at 11.0 µM 6% | [11]; at 33.0 µM 22% | [12]; at 1.2 µM 5% | [12]; at 3.7 µM 10% | [12]; at 11.0 µM 16% | [12]; at 33.0 µM 19% | [13]; at 1.2 µM -3% | [13]; at 3.7 µM 4% | [13]; at 11.0 µM 11% | [13]; at 33.0 µM 43% | [14]; at 1.2 µM 20% | [14]; at 3.7 µM 26% | [14]; at 11.0 µM 25% | [14]; at 33.0 µM 34%
active: [1]; at 100.0 µM 95% | [2]; at 100.0 µM 83% | [3]; at 100.0 µM 98% | [4]; [17] 86% | [4]; at 100.0 µM 98% | [5]; [17] 93% | [5]; at 100.0 µM 98% | [6]; at 100.0 µM 98% | [7]; [17] 97% | [7]; at 50.0 µM 80% | [8]; at 100.0 µM 98% | [9]; [17] 99% | [10]; [17] 98% | [10]; at 100.0 µM 98% | [11]; at 100.0 µM 97% | [12]; at 100.0 µM 99% | [13]; at 100.0 µM 99% | [14]; at 100.0 µM 98%

CN(C)CCn1c2c3ccccc3ccc2c2oc(=O)c3ccccc3c21
active: [15]; at 33.0 µM 92% | [15]; at 100.0 µM 92% | [2]; at 11.0 µM 94% | [2]; at 33.0 µM 97% | [2]; at 100.0 µM 94% | [3]; at 33.0 µM 96% | [3]; at 100.0 µM 93% | [4]; at 11.0 µM 93% | [4]; at 33.0 µM 97% | [4]; [17] 95% | [4]; at 50.0 µM 86.5% | [4]; at 100.0 µM 92% | [5]; at 33.0 µM 95% | [5]; [17] 98% | [5]; at 50.0 µM 88.3%
inactive: [15]; at 1.2 µM 13% | [15]; at 3.7 µM 8% | [15]; at 11.0 µM 35% | [2]; at 1.2 µM 19% | [2]; at 3.7 µM 54% | [3]; at 1.2 µM -7% | [3]; at 3.7 µM 10% | [3]; at 11.0 µM 49% | [4]; at 1.2 µM 21% | [4]; at 3.7 µM 51% | [4]; [16] 52% | [5]; at 1.2 µM 17% | [5]; at 3.7 µM 12% | [5]; [16] -12% | [5]; at 11.0 µM 40%
